PubChem BioAssay
Several values for one entry are separate records, joined by “and”; a condition that tells them apart may be missing. Equal values may be shown once. Where a structure was tested more than once in an assay, its records may differ in their call. Activity calls are given as the source filed them.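 How the source made its calls, unless noted: active means normalized viability below 100% at a tested concentration; inactive means the rest.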

What was measured:
[1] = Wnt pathway potentiators raising nuclear beta-catenin – imaging, WNT3A-conditioned medium, mouse C2C12, NPC library, primary screen (AID 1117326; in the data active means nuclear beta-catenin stimulation mostly above about 4.2%, no sharp cut-off; inactive means mostly below about 10%); settings: stronger effect = higher value
[2] = stimulators of insulin release from INS-1E, primary screen, cell-based, 5 mM glucose, NPC library (AID 1117329;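 active means compound raises insulin release from rat beta cells at 5 mM glucose, no numeric limit stated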); settings: rat INS-1E insulin secretion, at 10 µM, stronger effect = higher value
[3] = growth inhibition of GSK3B-pretreated HCT116 cells – cell-based, CellTiter-Glo, 0.2 to 20 µM (AID 1117336;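 active means compounds lowering colon cancer cell viability after pretreatment blocking the GSK3B kinase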); settings: HCT116 viability after GSK3B inhibitor, at 20 µM, stronger effect = higher value
[4] = inhibition of endothelial tube formation, primary screen, imaging, VEGF stimulated, CD31 staining, tube area, NPC library (AID 1117340;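 active means compound that reduces growth-factor-driven endothelial tube area in a mixed cell culture, no cutoff stated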); settings: VEGF-stimulated ADSC/ECFC co-culture, at 10 µM, stronger effect = higher value
[5] = GLP1 release stimulators, primary, NCI-H716, NPC library (AID 1117341;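 active means compound raises GLP1 secretion from the human gut endocrine cells, with no numeric limit stated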); settings: NCI-H716 cells, at 10 µM, stronger effect = higher value
[6] = HCT116 colon cancer cell growth inhibition, primary screen, CellTiter-Glo luminescence, NPC library (AID 1117342;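 active means compounds that lower survival of HCT116 colon cancer cells in the luminescence readout, no numeric limit stated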); settings: at 20 µM (top of the series)
[7] = reduced SW480 viability measured with CellTiter-Glo, NPC library, primary (AID 1117343;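 active means compounds that lower viability of the colon cancer cells in the luminescence readout, with no numeric limit stated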); settings: CellTiter-Glo luminescence; at 20 µM (top of the series)
[8] = NPC library primary testing for decreased DLD-1 cell viability via CellTiter-Glo (AID 1117346;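 active means compounds that lower survival of DLD-1 colon cancer cells in the luminescence readout, no cutoff given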); settings: DLD-1 viability, CellTiter-Glo luminescence; at 20 µM (top of the series)
[9] = target: 6-phosphogluconate dehydrogenase, decarboxylating (Homo sapiens) (UniProt P52209); test: inhibition of human phosphogluconate dehydrogenase – biochemical, recombinant enzyme, NADPH absorbance, primary screen (AID 1159550;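 active means at least 20% inhibition of 6-phosphogluconate dehydrogenase activity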); settings: recombinant 6PGD, NADPH absorbance 341 nm; at 10 µM; stronger effect = higher value
6-phosphogluconate dehydrogenase, decarboxylating (Homo sapiens), sequence (P52209 whole entry, looked up): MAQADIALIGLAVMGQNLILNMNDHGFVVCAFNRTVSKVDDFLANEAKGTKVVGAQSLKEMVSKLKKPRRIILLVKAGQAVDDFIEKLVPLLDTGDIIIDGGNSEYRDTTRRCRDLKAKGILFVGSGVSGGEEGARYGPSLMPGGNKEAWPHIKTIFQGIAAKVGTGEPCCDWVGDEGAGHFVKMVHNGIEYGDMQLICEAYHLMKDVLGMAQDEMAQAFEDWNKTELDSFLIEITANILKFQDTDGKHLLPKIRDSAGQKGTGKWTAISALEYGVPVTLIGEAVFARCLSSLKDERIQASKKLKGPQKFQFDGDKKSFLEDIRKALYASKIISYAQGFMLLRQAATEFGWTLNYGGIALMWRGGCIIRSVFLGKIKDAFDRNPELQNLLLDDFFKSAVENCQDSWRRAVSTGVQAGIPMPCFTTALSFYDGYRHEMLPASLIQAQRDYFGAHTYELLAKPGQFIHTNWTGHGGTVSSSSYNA

[10] = modulation of C. elegans fzo-1 (AID 1259413; call rule not given here;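 further: fzo-1 mutant C. elegans worms in liquid wells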); settings: C. elegans fzo-1 modulator screen, mean read-out; stronger effect = higher value
[11] = EMT-state selective cytotoxicity in co-culture – imaging, PC-3E GFP, TEM4-18 mCherry, primary screen (AID 1345086;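 active means compounds killing one labelled cell type while sparing the other, by normalised counts and ratio limits, not self-fluorescent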;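 on all read-outs here: cells exposed to compound for 72 h before imaging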;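 on red/green cell ratio (normalised): normalised mesenchymal count divided by normalised epithelial count so high means epithelial killing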); settings: PC-3E GFP / TEM4-18 mCherry co-culture, imaging cell counts, at 1 µM; for red/green cell ratio (normalised): actives lie on both sides, counts scaled to control wells, 1 = unselective
[12] = MELAS cybrid and Rieske KO viability enhancers – cell-based, MELAS cybrids, Rieske KO mouse fibroblasts, CellTiter-Glo, primary screen (AID 1508586;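 active means mean z-score across replicates of 1.96 or higher in either the MELAS or the Rieske mutant cell line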;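 further: z relative to plate mean and SD of compound and empty wells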); settings: low glucose
[13] = target: NAD(+) hydrolase SARM1 (Homo sapiens) (UniProt Q6SZW1); test: blocking NAD cleavage by SARM1 SAM-TIR – cell lysate, NAD-Glo luminescence (AID 1508614;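 active means compound whose remaining NAD level is above about 45 nM, limit read from the data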); settings: SAM-TIR HEK293T lysate NADase, at 1 µM, stronger effect = higher value
NAD(+) hydrolase SARM1 (Homo sapiens), sequence (Q6SZW1 whole entry, looked up, the tested form may be a part): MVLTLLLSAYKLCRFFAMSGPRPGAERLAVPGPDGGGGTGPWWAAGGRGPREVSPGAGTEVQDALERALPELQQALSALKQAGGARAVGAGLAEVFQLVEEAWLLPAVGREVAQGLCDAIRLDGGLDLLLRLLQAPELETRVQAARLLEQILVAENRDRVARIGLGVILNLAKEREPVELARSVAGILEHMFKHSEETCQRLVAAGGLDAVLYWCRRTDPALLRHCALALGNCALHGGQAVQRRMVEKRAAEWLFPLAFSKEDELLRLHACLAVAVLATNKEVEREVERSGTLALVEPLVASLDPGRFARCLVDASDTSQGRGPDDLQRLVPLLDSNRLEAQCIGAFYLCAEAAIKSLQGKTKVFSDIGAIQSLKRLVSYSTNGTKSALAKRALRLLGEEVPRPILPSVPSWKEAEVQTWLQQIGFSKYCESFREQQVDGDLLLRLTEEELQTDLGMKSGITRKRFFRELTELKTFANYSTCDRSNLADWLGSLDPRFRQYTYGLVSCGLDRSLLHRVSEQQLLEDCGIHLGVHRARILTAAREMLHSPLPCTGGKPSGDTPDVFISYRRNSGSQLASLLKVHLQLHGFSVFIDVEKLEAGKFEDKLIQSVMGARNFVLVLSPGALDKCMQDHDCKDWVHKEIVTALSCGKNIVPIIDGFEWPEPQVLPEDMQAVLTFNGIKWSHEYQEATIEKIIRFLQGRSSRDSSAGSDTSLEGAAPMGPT

[14] = target: Mitogen-activated protein kinase 7 (Homo sapiens) (UniProt Q13164); test: Gal4-ERK5 driven luciferase induction – cell-based, HTS, primary screen (AID 1508626;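 active means luciferase signal above three times the same-plate solvent-only control wells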;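 further: luciferase driven by Gal4-ERK5 fusion binding five Gal4 sites before minimal TATA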); settings: HeLa Gal4-ERK5 transactivation, 18 h, at 5 µM, stronger effect = higher value
Mitogen-activated protein kinase 7 (Homo sapiens), sequence (Q13164 whole entry, looked up, the tested form may be a part): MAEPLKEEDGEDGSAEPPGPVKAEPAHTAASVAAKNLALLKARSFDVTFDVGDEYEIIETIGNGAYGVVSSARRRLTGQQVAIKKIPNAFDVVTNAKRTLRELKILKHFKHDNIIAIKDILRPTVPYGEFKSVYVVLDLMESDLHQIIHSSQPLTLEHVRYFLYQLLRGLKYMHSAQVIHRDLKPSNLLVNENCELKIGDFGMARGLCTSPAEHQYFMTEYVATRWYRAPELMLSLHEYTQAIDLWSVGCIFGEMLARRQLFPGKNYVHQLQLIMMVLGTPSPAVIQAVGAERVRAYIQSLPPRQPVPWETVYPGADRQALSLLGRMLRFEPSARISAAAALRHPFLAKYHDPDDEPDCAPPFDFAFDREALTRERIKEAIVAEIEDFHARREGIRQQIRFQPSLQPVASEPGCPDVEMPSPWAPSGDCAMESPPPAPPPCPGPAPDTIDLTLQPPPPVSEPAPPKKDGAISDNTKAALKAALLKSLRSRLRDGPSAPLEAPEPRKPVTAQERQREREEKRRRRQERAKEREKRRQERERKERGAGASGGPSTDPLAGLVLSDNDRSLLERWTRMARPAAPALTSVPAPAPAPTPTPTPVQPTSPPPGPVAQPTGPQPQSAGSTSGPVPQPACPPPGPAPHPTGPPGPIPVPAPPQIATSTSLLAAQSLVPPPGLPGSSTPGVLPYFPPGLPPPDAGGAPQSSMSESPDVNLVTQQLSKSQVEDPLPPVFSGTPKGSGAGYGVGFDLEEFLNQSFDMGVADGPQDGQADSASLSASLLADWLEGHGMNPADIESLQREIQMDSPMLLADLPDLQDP

F380Y = test: BK channel mutant inhibitors and activators – cell-based, U2OS BacMam, thallium flux, beta subunits, selectivity assay, profiling panel (AID 1259406;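 active means thallium flux through the channel raised or lowered by more than 3 SD from vehicle-only wells, actives on both sides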;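 further: initial slope of Thallos dye fluorescence rise after thallium is added; log ratio against the mean of 0.3% DMSO vehicle wells on the same plate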); settings: U2OS BacMam BK variants, at 30 µM
F380Y/beta1 = test: as above; settings: U2OS BacMam BK variants, at 30 µM
F380Y/beta2Delta = test: as above; settings: U2OS BacMam BK variants, at 30 µM
[15] = viability loss with induced miR-34 in A549 – imaging, A549 dox-inducible miR-34, nuclei and caspase counts, primary screen (AID 1347080;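 active means compounds whose cell count with miR-34 switched on is under 0.7 times the count with it off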); settings: A549 miR-34 inducible, Hoechst nuclei count, 48 h
[16] = drug combination growth inhibition, ovarian cancer – cell-based, oncology-focused library, rucaparib conditional, profiling panel (AID 1508598); settings: patient-derived ovarian cancer cells, CellTiter-Glo viability, 144 h, stronger effect = lower value
[17] = growth inhibition, single agents and combos, ICB984, cell-based, cisplatin or BGB combos, synergistic combos for chromothripsis tumors (AID 1671451; call rule not given here;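 further: cells exposed for 96 hours before readout; 0% = vehicle DMSO and 100% = killing by high DMSO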); settings: ICB984 medulloblastoma cells, drug combinations, stronger effect = higher value
[18] = measured here: epithelial PC-3E GFP cell survival
[19] = measured here: mesenchymal TEM4-18 mCherry cell survival
[20] = MELAS cybrid survival, CellTiter-Glo 48 h, stronger effect = higher value
[21] = Rieske KO mouse fibroblast survival, CellTiter-Glo 72 h

CC12CC3CC(C)(C1)CC(N)(C3)C2
nuclear beta-catenin stimulation ([1]; at 10 µM): 2% (inactive)
nuclear beta-catenin stimulation ([1]; stimulation, at 2 µM): 1%
insulin secretion stimulation [2]: 12% (inactive)
viability decrease [3]: -2.8% (inactive)
tube area decrease [4]: -6.5% (inactive)
GLP1 secretion stimulation [5]: 2.8% (inactive)
inhibition of viability [6]: -5.4% (inactive)
viability decrease (inhibition) [7]: 14.2% (inactive)
viability decrease (inhibition) [8]: 0.65% (inactive)
inhibition [9]: 7.37% (inactive)
mean signal [10]: 254 (inactive)
red/green cell ratio (normalised) [11]: 0.87 (inactive)
normalised cell number [11, 18]: 1.15
normalised cell number [11, 19]: 1
z-score [12, 20]: -0.277 (inactive) and -0.613 (inactive)
z-score [12, 21]: 0.678 and -0.28
remaining NAD [13]: 10 nM (inactive)
luciferase signal [14]: 40 AU (inactive)
log fold change Tl+ flux (F380Y): 0.0112 (inactive)
log fold change Tl+ flux (F380Y/beta1): 0.0185 (inactive)
log fold change Tl+ flux (F380Y/beta2Delta): 0.0288 (inactive)

S=c1nc[nH]c2nc[nH]c12
nuclear beta-catenin stimulation ([1]; at 10 µM): -0.9% (inactive)
nuclear beta-catenin stimulation ([1]; stimulation, at 2 µM): 0.6%
insulin secretion stimulation [2]: 0.6% (inactive)
viability decrease [3]: 77.7% (active)
tube area decrease [4]: 95.3% (active)
GLP1 secretion stimulation [5]: -0.7% (inactive)
inhibition of viability [6]: 83.2% (active)
viability decrease (inhibition) [7]: 107% (active)
viability decrease (inhibition) [8]: 79.1% (active)
inhibition [9]: -3.59% (inactive)
mean signal [10]: 247 (inactive)
red/green cell ratio (normalised) [11]: 0.76 (inactive)
normalised cell number [11, 18]: 1.42
normalised cell number [11, 19]: 1.07
fold change ([15]; stronger effect = lower value, cell number ratio, induced over uninduced): 0.793 (inactive) and 0.952 (inactive) and 0.815 (inactive)
fold change ([15]; measured here: relative caspase fold change +Dox/-Dox): 1.23 and 0.341 and 5.81
cell count ([15]; measured here: total cells with miR-34 induction, stronger effect = lower value): 5690 and 7180 and 6280
cell count ([15]; measured here: total cells without miR-34 induction): 7180 and 7540 and 7700
z-score [12, 20]: 0.0168 (inactive) and 3.92 (active)
z-score [12, 21]: 0.195 and 0.755
viability ([16]; at 0.000305 µM, OCI-C5x cells, with rucaparib 10 µM, 100% = cells with rucaparib alone): 120% (inactive)
viability ([16]; at 0.000305 µM, OCI-C5x cells, without rucaparib): 111% (inactive)
viability ([16]; at 0.000305 µM, OCI-P5x cells, with rucaparib 20 µM, 100% = cells with rucaparib alone): 94.6% (active)
viability ([16]; at 0.000305 µM, OCI-P5x cells, without rucaparib): 92.1% (active)
viability ([16]; at 0.00122 µM, OCI-C5x cells, with rucaparib 10 µM, 100% = cells with rucaparib alone): 110% (inactive)
viability ([16]; at 0.00122 µM, OCI-C5x cells, without rucaparib): 105% (inactive)
viability ([16]; at 0.00122 µM, OCI-P5x cells, with rucaparib 20 µM, 100% = cells with rucaparib alone): 98.4% (active)
viability ([16]; at 0.00122 µM, OCI-P5x cells, without rucaparib): 94.6% (active)
viability ([16]; at 0.00488 µM, OCI-C5x cells, with rucaparib 10 µM, 100% = cells with rucaparib alone): 111% (inactive)
viability ([16]; at 0.00488 µM, OCI-C5x cells, without rucaparib): 100% (inactive)
viability ([16]; at 0.00488 µM, OCI-P5x cells, with rucaparib 20 µM, 100% = cells with rucaparib alone): 99.6% (active)
viability ([16]; at 0.00488 µM, OCI-P5x cells, without rucaparib): 90.4% (active)
viability ([16]; at 0.0195 µM, OCI-C5x cells, with rucaparib 10 µM, 100% = cells with rucaparib alone): 104% (inactive)
viability ([16]; at 0.0195 µM, OCI-C5x cells, without rucaparib): 109% (inactive)
viability ([16]; at 0.0195 µM, OCI-P5x cells, with rucaparib 20 µM, 100% = cells with rucaparib alone): 94.9% (active)
viability ([16]; at 0.0195 µM, OCI-P5x cells, without rucaparib): 84.4% (active)
viability ([16]; at 0.0781 µM, OCI-C5x cells, with rucaparib 10 µM, 100% = cells with rucaparib alone): 123% (inactive)
viability ([16]; at 0.0781 µM, OCI-C5x cells, without rucaparib): 95.4% (active)
viability ([16]; at 0.0781 µM, OCI-P5x cells, with rucaparib 20 µM, 100% = cells with rucaparib alone): 90.4% (active)
viability ([16]; at 0.0781 µM, OCI-P5x cells, without rucaparib): 87.6% (active)
viability ([16]; at 0.313 µM, OCI-C5x cells, with rucaparib 10 µM, 100% = cells with rucaparib alone): 106% (inactive)
viability ([16]; at 0.313 µM, OCI-C5x cells, without rucaparib): 91.6% (active)
viability ([16]; at 0.313 µM, OCI-P5x cells, with rucaparib 20 µM, 100% = cells with rucaparib alone): 89.7% (active)
viability ([16]; at 0.313 µM, OCI-P5x cells, without rucaparib): 86.1% (active)
viability ([16]; at 1.25 µM, OCI-C5x cells, with rucaparib 10 µM, 100% = cells with rucaparib alone): 105% (inactive)
viability ([16]; at 1.25 µM, OCI-C5x cells, without rucaparib): 93.1% (active)
viability ([16]; at 1.25 µM, OCI-P5x cells, with rucaparib 20 µM, 100% = cells with rucaparib alone): 87.9% (active)
viability ([16]; at 1.25 µM, OCI-P5x cells, without rucaparib): 80.6% (active)
viability ([16]; at 5 µM, OCI-C5x cells, with rucaparib 10 µM, 100% = cells with rucaparib alone): 126% (inactive)
viability ([16]; at 5 µM, OCI-C5x cells, without rucaparib): 107% (inactive)
viability ([16]; at 5 µM, OCI-P5x cells, with rucaparib 20 µM, 100% = cells with rucaparib alone): 79% (active)
viability ([16]; at 5 µM, OCI-P5x cells, without rucaparib): 79.9% (active)
remaining NAD [13]: 10 nM (inactive)
luciferase signal [14]: 2730 AU (active)
inhibition ([17]; BGB IC20 combo, at 0.005 µM): -10.3% and -30.1% and -29.5%
inhibition ([17]; BGB IC40 combo, at 0.005 µM): -20.2% and -36.3% and -18.2%
inhibition ([17]; BGB IC40 combo, at 0.05 µM): -14.4% and -4.47% and -23%
inhibition ([17]; at 0.5 µM): -13.7% (inactive) and -13.9% (inactive) and -17.8% (inactive)
inhibition ([17]; cisplatin combo, at 0.05 µM): -14.4% and -8.61% and -23%
inhibition ([17]; cisplatin combo, at 0.5 µM): -25.2% and -17.5% and -28.1%
inhibition ([17]; cisplatin combo, at 5 µM): -3.58% and -36.1% and -37.1%
inhibition ([17]; measured here: 5 uM single agent, at 5 µM): -34.5% and -9.53% and -28.9%
log fold change Tl+ flux (F380Y): -0.0324 (inactive)
log fold change Tl+ flux (F380Y/beta1): -0.00111 (inactive)
log fold change Tl+ flux (F380Y/beta2Delta): -0.00985 (inactive)
